Source: article PMC5540273 (PLoS ONE, 2017)

Tests used:
Conditions in all cases: concentration: 1 μM, replicates: in singlicate; n = 1
CSK = tested on: CSK
CSNK1A1L = tested on: CSNK1A1L
CSNK1A1 = tested on: CSNK1A1
CSNK1D = tested on: CSNK1D
CSNK1E = tested on: CSNK1E
CSNK1G1 = tested on: CSNK1G1
CSNK1G2 = tested on: CSNK1G2
CSNK1G3 = tested on: CSNK1G3
CSNK2A1 = tested on: CSNK2A1
CSNK2A2 = tested on: CSNK2A2
CTK = tested on: T1, CTK
T1 construct: gene MATK

DAPK1 = tested on: DAPK1
DAPK2 = tested on: DAPK2
DAPK3 = tested on: DAPK3
DCAMKL1 = tested on: T2, DCAMKL1
T2 construct: gene DCLK1

DCAMKL2 = tested on: T3, DCAMKL2
T3 construct: gene DCLK2

DCAMKL3 = tested on: T4, DCAMKL3
T4 construct: gene DCLK3

DDR1 = tested on: DDR1
DDR2 = tested on: DDR2
DLK = tested on: T5, DLK
T5 construct: gene MAP3K12
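Also: KINOMEscan kinase panel screen.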

Row | SMILES | %Inh (CSK) [%] | %Inh (CSNK1A1L) [%] | %Inh (CSNK1A1) [%] | %Inh (CSNK1D) [%] | %Inh (CSNK1E) [%] | %Inh (CSNK1G1) [%] | %Inh (CSNK1G2) [%] | %Inh (CSNK1G3) [%] | %Inh (CSNK2A1) [%] | %Inh (CSNK2A2) [%] | %Inh (CTK) [%] | %Inh (DAPK1) [%] | %Inh (DAPK2) [%] | %Inh (DAPK3) [%] | %Inh (DCAMKL1) [%] | %Inh (DCAMKL2) [%] | %Inh (DCAMKL3) [%] | %Inh (DDR1) [%] | %Inh (DDR2) [%] | %Inh (DLK) [%]
1 | CC[C@@H]1CO[C@H](C(=O)Nc2ccccc2)CN1c1cc(-c2ccc3c(N)n[nH]c3c2)nc(NC)n1 [GSK2376236] | 0 | 4 | 0 | 39 | 42 | 7 | 31 | 39 | 12 | 10 | 0 | 17 | 37 | 47 | 2 | 0 | 90 | 0 | 11 | 0
2 | COc1cccc(CNC(=O)NC2CCN(c3ccnc(Nc4ccc(F)cc4)n3)C2)c1 (stereo not shown) [GSK1379723] | 0 | 21 | 19 | 4 | 11 | 0 | 0 | 16 | 0 | 2 | 22 | 0 | 22 | 7 | 9 | 0 | 0 | 7 | 0 | 0
3 | COC(=O)C(NC(=O)NC1CCN(c2ccnc(Nc3ccc(F)cc3)n2)C1)c1ccccc1 (stereo not shown) [GSK1379712] | 0 | 3 | 0 | 92 | 19 | 5 | 1 | 25 | 3 | 0 | 0 | 15 | 0 | 25 | 17 | 12 | 0 | 0 | 39 | 0
4 | Cc1c(Cn2c3ccccc3n3c(=O)cc(N4CCOCC4)nc23)cccc1C(F)(F)F [GSK2306394] | 0 | 0 | 19 | 10 | 12 | 9 | 43 | 17 | 6 | 14 | 10 | 12 | 4 | 0 | 0 | 0 | 0 | 19 | 0 | 0
5 | COc1ccc(Nc2nccc(N3CCC(NC(=O)c4cc5ccccc5s4)C3)n2)cc1 (stereo not shown) [GSK1379738] | 2 | 2 | 0 | 9 | 34 | 0 | 0 | 17 | 5 | 0 | 0 | 0 | 0 | 25 | 14 | 0 | 0 | 80 | 23 | 28
